Measured values from PubChem BioAssay (NCI).
The panel holds about 83,000 compounds, 20% with a hit somewhere; the sample as a whole holds those more often.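 Step 1: grow cells in 96-well plates. Step 2: add test compound at a single concentration. Step 3: incubate 48 h. Step 4: record percent growth.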 Values without a mark were called inactive. Activity calls are given as the source filed them. The calls were made as follows: active = growth percent below 10; inactive = the rest.

Experiments:
Assay in all cases: NCI-60 one-dose screen, 48 h (100 = growth as untreated, 0 = no growth, -100 = all killed)
Conditions in all cases: 10 µM unless noted
EKVX NSCLC = test system: EKVX NSCLC
SN12C renal = test system: SN12C renal
UO-31 renal = test system: UO-31 renal
TK-10 renal = test system: TK-10 renal
ACHN renal = test system: ACHN renal
CAKI-1 renal = test system: CAKI-1 renal
A498 renal = test system: A498 renal
CCRF-CEM leukemia = test system: CCRF-CEM leukemia
MOLT-4 leukemia = test system: MOLT-4 leukemia
SR leukemia = test system: SR leukemia

Row | SMILES | growth (EKVX NSCLC) | growth (SN12C renal) | growth (UO-31 renal) | growth (TK-10 renal) | growth (ACHN renal) | growth (CAKI-1 renal) | growth (A498 renal) | growth (CCRF-CEM leukemia) | growth (MOLT-4 leukemia) | growth (SR leukemia)
1 | O=C(NC1C(O)OC(CO)C(O)C1O)NS(=O)(=O)c1ccc(Cl)cc1 (stereo not given) | 109% | 98.1% | 77.1% | 110% | 102% | 94.4% | 95.2% | 99.1% | 102% | 100%
2 | CCOC(=O)c1c2c(n3cccc(Cl)c13)C(=O)c1ncccc1C2=O | 75.7% | 16.6% | 43.9% | 75.6% | 26.4% | 25.8% | 79.3% | 84.2% | 95.8% | 58.3%
3 | Clc1ccc(Nc2scc3[n+]2CCC3)cc1 | 60.3% | 98.2% | 81.3% | 111% | 104% | 84.8% | 82.5% | 95.8% | 94.6% | 113%
4 | O=S1(=O)N(Cc2ccccc2)[C@@H](Cc2ccccc2)[C@H](O)[C@H](O)[C@H](Cc2ccccc2)N1Cc1ccccc1 | -1.3% (active) | 5.15% (active) | 0% (active) | 60.4% | -7.05% (active) | -19.1% (active) | 18.5% | 7.73% (active) | 5.65% (active) | 4.45% (active)
5 | COC(=O)/C(CCC=C(C)C)=C1\[C@@H](OC(C)=O)C[C@@]2(C)[C@H]1C[C@@H](O)[C@H]1[C@@]3(C)CC[C@H](NCCCNCCCCNCCCN)[C@@H](C)[C@@H]3CC[C@@]12C | 66.2% | 38.2% | 51.7% | 69.4% | 42.4% | 61.9% | 69.1% | 70.6% | 65.4% | 42.3%
6 | CCOC(=O)c1sc(-c2ccc(OS(=O)(=O)c3ccc(Br)s3)c(C=O)c2)nc1C | 85.6% | 4.77% (active) | -0.882% (active) | -1.6% (active) | 7.37% (active) | 3.48% (active) | 65.3% | 8.75% (active) | 9.25% (active) | 13.9%
7 | O=Cc1cc2ccccc2nc1Nc1nccs1 | 98.5% | 45.5% | 31.2% | 101% | 31.5% | 79.5% | 81.9% | 46.7% | 23.4% | 33.9%
8 | CSc1nc2c(c(=O)[nH]1)N=C1c3ccccc3C(=O)C1C(c1ccc(F)cc1)N2 (stereo not given) | 74.8% | 87.7% | 62.8% | 78.2% | 59.1% | 25.8% | 88.2% | 52.5% | 76% | 31.5%
9 | COc1cc(/C(C#N)=C/c2nc3c(N4CCOCC4)nc(Cl)nc3n2C)cc(OC)c1OC | 35.2% | 14.9% | -1.84% (active) | 50.5% | 13.7% | 6.49% (active) | -28.1% (active) | 14.4% | 9.93% (active) | 27.9%
10 | COc1cccc(C2=NN3C(C2)c2ccccc2OC3c2ccc(/C=C3\SC(=O)NC3=O)cc2)c1 (stereo not given) | 85.4% | 101% | 73.2% | 102% | 98.7% | 96.4% | 88.6% | 97.1% | 96.9% | 120%
11 | O=c1c2cccc(F)c2sc2c(N3CCNCC3)nc3ccccc3c12 | 48.2% | 46.5% | 23% | 53% | 16% | 39.4% | 48.5% | 13.2% | -18.8% (active) | 3.21% (active)
12 | COc1ccc(N(C)c2nc(N)nc3sc4c(c23)CCCC4)cc1 | 61% | 24.2% | 38.5% | 45.1% | 26.7% | 25.6% | 0.565% (active) | 9.1% (active) | 11.6% | 6.49% (active)
